Experimental data from PubChem BioAssay.
For some of these results: Entries with a potency or affinity are not part of this list. Activity calls are given as the source filed them. Unless noted, how the calls were made is not given here.

Experiments:
[1] = antimalarial activity against Dd2 strain (AID 2302;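 active means growth inhibition above 50% at the single 2 µM test dose, taken to imply half-maximal potency below 2 µM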;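 further: 0% = DMSO untreated growth and 100% = chloroquine plus artemisinin killed control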); details: P. falciparum Dd2 in RBCs, LDH growth readout, 72 h; at 2 µM; active compounds read high
[2] = HepG2 cytotoxicity, primary screen, cytotoxicity control for P. falciparum antimalarial project, cell-based, ATP luminescence (AID 2303;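 active means inhibition above 50%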;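 further: 0% = DMSO wells and 100% = digitonin-killed cells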); details: HepG2 viability, 24-48 h, at 10 µM, active compounds read high
[3] = biological target: L-lactate dehydrogenase (Plasmodium falciparum (isolate CDC / Honduras)) (UniProt Q27743); experiment: PfLDH activity inhibition – cell lysate, 3D7 strain, counter-screen for P. falciparum growth inhibition project (AID 2304);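 further: 0% = vehicle and 100% = reference inhibitor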; details: P. falciparum 3D7 crude extract, LDH APAD/NBT absorbance; at 2 µM; active compounds read high
[4] = inhibition of 3D7 malaria parasite growth – strain 3D7 (AID 2306);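 further: 0% = DMSO wells and 100% = chloroquine plus artemisinin control wells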; details: P. falciparum 3D7 erythrocytic growth, LDH absorbance, 72 h; at 2 µM; active compounds read high
[5] = biological target: Calcium-dependent protein kinase 1 (Plasmodium falciparum (isolate 3D7)) (UniProt P62344); experiment: PfCDPK1 kinase inhibitors, biochemical, TCAMS library (AID 1159585; cut-off not given, nearly all actives have IC50 up to about 0.98 µM;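 further: inhibitors leave more ATP so luminescence rises with inhibition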); details: recombinant PfCDPK1, Kinase-Glo ATP depletion luminescence
[6] = biological target: Plasmodium falciparum protein kinase 6 (PK6, PF3D7_1337100) (UniProt Q8IDW1); experiment: PfPK6 kinase inhibitors, biochemical, TCAMS library (AID 1159586); details: recombinant PfPK6, Kinase-Glo ATP depletion luminescence
[7] = biological target: Protein kinase 7 (PK7), Plasmodium falciparum 3D7 (PF3D7_0213400) (UniProt Q7YTF7); experiment: inhibition of Plasmodium PK7 catalytic activity – biochemical, TCAMS antimalarial set, Kinase-Glo luminescence (AID 1159587); details: recombinant PfPK7, Kinase-Glo ATP depletion luminescence
[8] = biological target: Calcium-dependent protein kinase 4 (Plasmodium falciparum (isolate 3D7)) (UniProt Q8IBS5); experiment: PfCDPK4 kinase inhibitors, biochemical, TCAMS library (AID 1159588; cut-off not given, nearly all actives have IC50 up to about 0.91 µM); details: recombinant PfCDPK4, Kinase-Glo ATP depletion luminescence
Chain of Calcium-dependent protein kinase 4 (Plasmodium falciparum (isolate 3D7)) (Q8IBS5 whole entry, looked up): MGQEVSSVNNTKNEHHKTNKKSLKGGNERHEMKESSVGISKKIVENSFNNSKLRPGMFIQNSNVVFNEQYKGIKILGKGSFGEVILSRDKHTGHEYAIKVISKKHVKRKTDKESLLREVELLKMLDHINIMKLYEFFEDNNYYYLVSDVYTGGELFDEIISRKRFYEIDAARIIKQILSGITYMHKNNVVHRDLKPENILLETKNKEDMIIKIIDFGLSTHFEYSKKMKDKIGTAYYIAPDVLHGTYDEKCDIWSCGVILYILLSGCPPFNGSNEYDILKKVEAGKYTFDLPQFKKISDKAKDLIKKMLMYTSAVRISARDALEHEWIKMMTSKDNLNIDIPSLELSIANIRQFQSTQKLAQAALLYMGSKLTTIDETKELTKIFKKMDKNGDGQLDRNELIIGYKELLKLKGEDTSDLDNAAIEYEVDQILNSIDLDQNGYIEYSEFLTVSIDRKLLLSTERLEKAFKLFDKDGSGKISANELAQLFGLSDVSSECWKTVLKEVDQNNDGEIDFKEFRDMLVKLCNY

Chain of Calcium-dependent protein kinase 1 (Plasmodium falciparum (isolate 3D7)) (P62344 whole entry, looked up): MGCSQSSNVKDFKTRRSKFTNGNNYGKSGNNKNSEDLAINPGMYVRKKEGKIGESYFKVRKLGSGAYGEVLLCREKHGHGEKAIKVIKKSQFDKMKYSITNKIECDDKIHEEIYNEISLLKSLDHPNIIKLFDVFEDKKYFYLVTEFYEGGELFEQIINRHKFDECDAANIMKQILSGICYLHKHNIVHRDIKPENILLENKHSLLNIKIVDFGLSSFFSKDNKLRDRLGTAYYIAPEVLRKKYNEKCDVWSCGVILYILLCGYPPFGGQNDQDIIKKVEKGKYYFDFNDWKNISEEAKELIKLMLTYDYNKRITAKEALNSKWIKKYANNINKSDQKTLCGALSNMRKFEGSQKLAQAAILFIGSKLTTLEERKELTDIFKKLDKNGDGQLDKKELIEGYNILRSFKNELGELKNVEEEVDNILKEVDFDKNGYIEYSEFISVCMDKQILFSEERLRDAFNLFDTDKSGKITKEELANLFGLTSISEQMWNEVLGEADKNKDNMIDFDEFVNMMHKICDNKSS
Chain of Plasmodium falciparum protein kinase 6 (PK6, PF3D7_1337100) (Q8IDW1 1-305): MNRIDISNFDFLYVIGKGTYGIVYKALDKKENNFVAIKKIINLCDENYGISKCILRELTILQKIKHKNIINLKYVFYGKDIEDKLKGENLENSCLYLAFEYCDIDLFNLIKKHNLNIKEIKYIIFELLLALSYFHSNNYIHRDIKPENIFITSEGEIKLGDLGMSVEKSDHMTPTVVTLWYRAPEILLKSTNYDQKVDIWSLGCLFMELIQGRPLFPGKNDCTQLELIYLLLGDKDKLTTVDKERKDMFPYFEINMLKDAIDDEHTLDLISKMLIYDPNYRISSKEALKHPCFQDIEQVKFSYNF
Chain of Protein kinase 7 (PK7), Plasmodium falciparum 3D7 (PF3D7_0213400) (Q7YTF7 1-343): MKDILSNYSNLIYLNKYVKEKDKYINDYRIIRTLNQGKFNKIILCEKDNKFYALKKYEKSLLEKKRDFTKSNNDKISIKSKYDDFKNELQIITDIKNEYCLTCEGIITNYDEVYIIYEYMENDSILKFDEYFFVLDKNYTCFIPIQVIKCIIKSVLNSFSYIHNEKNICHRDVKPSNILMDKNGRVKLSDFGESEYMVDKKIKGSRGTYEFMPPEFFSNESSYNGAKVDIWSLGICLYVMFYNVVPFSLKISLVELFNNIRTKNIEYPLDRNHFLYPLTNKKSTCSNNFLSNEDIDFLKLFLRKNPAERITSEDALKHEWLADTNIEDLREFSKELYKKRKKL
Chain of L-lactate dehydrogenase (Plasmodium falciparum (isolate CDC / Honduras)) (Q27743 whole entry, looked up): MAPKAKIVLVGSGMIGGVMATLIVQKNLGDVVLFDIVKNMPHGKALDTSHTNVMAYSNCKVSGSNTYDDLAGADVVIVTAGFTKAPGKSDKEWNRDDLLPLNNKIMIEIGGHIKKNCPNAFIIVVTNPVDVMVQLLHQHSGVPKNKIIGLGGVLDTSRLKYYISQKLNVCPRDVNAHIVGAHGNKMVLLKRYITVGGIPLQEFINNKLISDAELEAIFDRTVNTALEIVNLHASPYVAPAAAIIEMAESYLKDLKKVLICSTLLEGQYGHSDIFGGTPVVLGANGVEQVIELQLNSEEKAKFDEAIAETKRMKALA

CC(=O)Nc1ccc(CN2CCc3ccc(NS(=O)(=O)c4cccc(OCc5ccc(Cl)cc5)c4)cc3CC2)s1
active: growth inhibition [4] 93%
inactive: growth inhibition [1] 7% | inhibition [2] 23% | inhibition [3] -3% | outcome [5] | outcome [6] | outcome [7] | outcome [8]

CC(C)Cn1c(Sc2ccc(C#N)c([N+](=O)[O-])c2)nnc1-c1ccc(N(C)C)cc1
inactive: inhibition [2] 4% | inhibition [3] 4% | outcome [5] | outcome [6] | outcome [7] | outcome [8]
active: growth inhibition [1] 98% | growth inhibition [4] 98%

O=C(Nc1ccc(-c2ccc(CN3CCNCC3)cc2)cc1)c1cccc(Cl)c1
inactive: growth inhibition [1] 16% | inhibition [3] 2% | outcome [5] | outcome [6] | outcome [7] | outcome [8]
active: inhibition [2] 58% | growth inhibition [4] 91%

NC(N)=NC(=O)Nc1ccc(Cl)c(Cl)c1
inactive: growth inhibition [1] 13% | inhibition [2] 29% | inhibition [3] 1% | outcome [5] | outcome [6] | outcome [7] | outcome [8]
active: growth inhibition [4] 95%

CC(Nc1ncc(-c2ccsc2)c(-c2nccs2)n1)c1ccc2c(c1)OCCO2 (stereo not drawn)
inactive: inhibition [2] 14% | inhibition [3] 2% | outcome [5] | outcome [6] | outcome [7] | outcome [8]
active: growth inhibition [1] 66% | growth inhibition [4] 81%

CCN(CC)C(=NCCCCCCN=C(NC(N)=NCc1ccc(Cl)cc1Cl)N(CC)CC)NC(N)=NCc1ccc(Cl)cc1Cl
inactive: inhibition [2] 16% | inhibition [3] -3% | outcome [5] | outcome [6] | outcome [7] | outcome [8]
active: growth inhibition [1] 99% | growth inhibition [4] 102%

CCCCCCCCCN1CC[C@@H](CCCc2ccnc3ccc(O)cc23)[C@@H](CC)C1
inactive: inhibition [3] -3% | outcome [5] | outcome [6] | outcome [7] | outcome [8]
active: growth inhibition [1] 59% | inhibition [2] 58% | growth inhibition [4] 83%

CCCc1c(Cl)cc(CNCCCNc2nc3ccncc3[nH]2)cc1Cl
active: growth inhibition [4] 98%
inactive: growth inhibition [1] -5% | inhibition [2] 23% | inhibition [3] -5% | outcome [5] | outcome [6] | outcome [7] | outcome [8]

NC(=O)N1CCN(Cc2ccc(Br)cc2)CC1
active: inhibition [2] 83% | growth inhibition [4] 96%
inactive: growth inhibition [1] 0% | inhibition [3] -5% | outcome [5] | outcome [6] | outcome [7] | outcome [8]

CC(C)[C@@H](C(=O)NCc1cccc(C(F)(F)F)c1)N1C(=O)CCC1C(=O)Nc1ccc([N+](=O)[O-])cc1 (stereo partly drawn)
inactive: growth inhibition [1] 2% | inhibition [2] -5% | inhibition [3] -2% | outcome [5] | outcome [6] | outcome [7] | outcome [8]
active: growth inhibition [4] 94%

O=C(CC(=O)Nc1cc(Cl)cc(Cl)c1)Nc1cc(Cl)cc(Cl)c1
inactive: inhibition [2] -4% | inhibition [3] -2% | outcome [5] | outcome [6] | outcome [7] | outcome [8]
active: growth inhibition [1] 96% | growth inhibition [4] 95%

CCCCCCCc1c2c(C)c(C(=O)OCC)nc-2cc2n1CC(C)=C2C
active: growth inhibition [4] 89%
inactive: growth inhibition [1] 10% | inhibition [2] 11% | inhibition [3] 1% | outcome [5] | outcome [6] | outcome [7] | outcome [8]

CCCCc1ccc2[nH]cc(C(=O)OCC)c(=O)c2c1
active: growth inhibition [1] 96% | growth inhibition [4] 95%
inactive: inhibition [2] 3% | inhibition [3] 5% | outcome [5] | outcome [6] | outcome [7] | outcome [8]

Clc1ccc(-c2[nH]c3ccccc3c2CN2CCC(N3CCCCC3)CC2)cc1
inactive: growth inhibition [1] 15% | inhibition [2] 5% | inhibition [3] 5% | outcome [5] | outcome [6] | outcome [7] | outcome [8]
active: growth inhibition [4] 93%

COc1cc(Cn2ccc3c4c(N)nc(N)nc4ccc32)cc(OC)c1OC
active: growth inhibition [1] 97% | inhibition [2] 66% | growth inhibition [4] 94%
inactive: inhibition [3] 3% | outcome [5] | outcome [6] | outcome [7] | outcome [8]

COc1c(C2CCN(CCCCNC(=O)c3ccc(NC(=O)c4ccc(C#N)cc4)cc3)CC2)ccc2c1CCCC2
active: growth inhibition [1] 100% | inhibition [2] 81% | growth inhibition [4] 97%
inactive: inhibition [3] 1% | outcome [5] | outcome [6] | outcome [7] | outcome [8]

Cc1nnc2c(NC(=O)NC(C)C)cc3cc(-c4ccc(CN5CCCCC5)cc4)ccc3n12
active: inhibition [2] 70% | growth inhibition [4] 87%
inactive: growth inhibition [1] 8% | inhibition [3] 1% | outcome [5] | outcome [6] | outcome [7] | outcome [8]

Fc1cccc(COc2ccc(Nc3ncnc4ccc(-c5nnc(C(F)(F)F)o5)cc34)cc2Cl)c1
active: growth inhibition [1] 77% | growth inhibition [4] 101%
inactive: inhibition [2] 14% | inhibition [3] 5% | outcome [5] | outcome [6] | outcome [7] | outcome [8]

O=C(Nc1ccnc(N2C[C@H]3C[C@@H]2CN3Cc2cccc(O)c2)c1)c1ccc(F)cc1
active: growth inhibition [4] 92%
inactive: growth inhibition [1] 0% | inhibition [2] 2% | inhibition [3] 4% | outcome [5] | outcome [6] | outcome [7] | outcome [8]

CCSc1ccccc1COc1c(C)nc(N)nc1N
active: inhibition [2] 54% | growth inhibition [4] 93%
inactive: growth inhibition [1] 4% | inhibition [3] 3% | outcome [5] | outcome [6] | outcome [7] | outcome [8]

Cn1cncc1CCCN(Cc1ccc(-c2ccc(C(F)(F)F)cc2)cc1)C(=O)Cn1c(CCc2cccc(F)c2F)cc(=O)c2cccnc21
active: growth inhibition [1] 59% | growth inhibition [4] 85%
inactive: inhibition [2] 17% | inhibition [3] -2% | outcome [5] | outcome [6] | outcome [7] | outcome [8]

CS(=O)(=O)N1CC2(CCN(CCC(NC(=O)Nc3ccccc3)c3ccc(Cl)c(Cl)c3)CC2)c2ccccc21 (stereo not drawn)
inactive: inhibition [2] 23% | inhibition [3] 5% | outcome [5] | outcome [6] | outcome [7] | outcome [8]
active: growth inhibition [1] 72% | growth inhibition [4] 99%

N=C1C=C(N)C(=O)c2ccccc21
inactive: inhibition [3] -2% | outcome [5] | outcome [6] | outcome [7] | outcome [8]
active: growth inhibition [1] 85% | inhibition [2] 99% | growth inhibition [4] 81%

COc1cccc2c(NN=Cc3ccccc3[N+](=O)[O-])cc(C)nc12
active: growth inhibition [4] 99%
inactive: growth inhibition [1] 32% | inhibition [2] -6% | inhibition [3] -5% | outcome [5] | outcome [6] | outcome [7] | outcome [8]

Clc1ccc2c(NN=Cc3ccccc3)ccnc2c1
inactive: inhibition [2] -6% | inhibition [3] -3% | outcome [5] | outcome [6] | outcome [7] | outcome [8]
active: growth inhibition [1] 94% | growth inhibition [4] 100%

Cc1nc(-c2nc(NCCc3c(C)noc3C)ncc2-c2ccsc2)sc1C
inactive: inhibition [2] 12% | inhibition [3] -2% | outcome [5] | outcome [6] | outcome [7] | outcome [8]
active: growth inhibition [1] 85% | growth inhibition [4] 87%

O=C(Nc1cccc(-c2ccc(-c3nc4ccc(F)cc4[nH]3)cc2)c1)c1csnn1
active: growth inhibition [4] 94%
inactive: growth inhibition [1] 31% | inhibition [2] 22% | inhibition [3] 0% | outcome [5] | outcome [6] | outcome [7] | outcome [8]

CN(C)S(=O)(=O)c1ccc(C(=O)N(c2nc(-c3ccccc3)cs2)C2CCCCC2)cc1
inactive: growth inhibition [1] 46% | inhibition [2] 7% | inhibition [3] -3% | outcome [5] | outcome [6] | outcome [7] | outcome [8]
active: growth inhibition [4] 98%

O=C(c1cc2nc3c(c(C(F)(F)F)n2n1)CCc1ccccc1-3)N1CCN2CCCC2C1 (stereo not drawn)
active: growth inhibition [4] 94%
inactive: growth inhibition [1] 3% | inhibition [2] -8% | inhibition [3] 0% | outcome [5] | outcome [6] | outcome [7] | outcome [8]

Nc1nc(N)c2c(ccc3c2ccn3Cc2cc3c(cc2Cl)OCO3)n1
active: growth inhibition [1] 94% | inhibition [2] 58% | growth inhibition [4] 95%
inactive: inhibition [3] -5% | outcome [5] | outcome [6] | outcome [7] | outcome [8]

c1ccc2c(c1)CN(CC1CCOCC1)CC1(CCN(Cc3c[nH]c4cnccc34)CC1)O2
inactive: growth inhibition [1] 7% | inhibition [2] 21% | inhibition [3] -3% | outcome [5] | outcome [6] | outcome [7] | outcome [8]
active: growth inhibition [4] 99%

COc1ccc(-c2cccc(NC(=O)c3ccccc3)c2)cc1CN1CCCN(C)CC1
inactive: growth inhibition [1] 25% | inhibition [2] 22% | inhibition [3] -7% | outcome [5] | outcome [6] | outcome [7] | outcome [8]
active: growth inhibition [4] 98%

CNc1ccc(CNCc2ccc(-c3ccc(-c4nc5ccc(C(F)(F)F)cc5[nH]4)cc3)cc2)cc1
inactive: inhibition [3] -3% | outcome [5] | outcome [6] | outcome [7] | outcome [8]
active: growth inhibition [1] 98% | inhibition [2] 53% | growth inhibition [4] 101%

CCCCC1(NC(=O)[C@@H](Nc2ccc(C#N)c3ccccc23)C2CCCCC2)CCCCC1
inactive: inhibition [2] 8% | inhibition [3] 0% | outcome [5] | outcome [6] | outcome [7] | outcome [8]
active: growth inhibition [1] 84% | growth inhibition [4] 91%

CCOc1cccc(C(=O)Nc2ccc(-c3nc4ccccc4[nH]3)cc2)c1
inactive: growth inhibition [1] 30% | inhibition [2] 40% | inhibition [3] -1% | outcome [5] | outcome [6] | outcome [7] | outcome [8]
active: growth inhibition [4] 96%

O=S(=O)(NCCN1CCCC1)c1ccc(-c2ccc(CNCc3ccccc3)cc2)cc1F
active: growth inhibition [4] 83%
inactive: growth inhibition [1] 39% | inhibition [2] 35% | inhibition [3] 4% | outcome [5] | outcome [6] | outcome [7] | outcome [8]

Cc1nn(-c2cccc(C(F)(F)F)c2)c2sc(C(=O)NC3CCN(C(C)C)CC3)cc12
active: inhibition [2] 98% | growth inhibition [4] 94%
inactive: growth inhibition [1] 20% | inhibition [3] -4% | outcome [5] | outcome [6] | outcome [7] | outcome [8]

COc1ccc(CCn2c(=N)c(C(=O)NC3CCCC3)cc3c(=O)n4ccccc4nc32)cc1
active: growth inhibition [4] 99%
inactive: growth inhibition [1] 34% | inhibition [2] 11% | inhibition [3] 1% | outcome [5] | outcome [6] | outcome [7] | outcome [8]

CC(Cc1ccc(COc2ccc(CC(CO)NCCc3cccc(Cl)c3)cc2)cc1)NCCc1cccc(Cl)c1 (stereo not drawn)
active: growth inhibition [1] 86% | inhibition [2] 99% | growth inhibition [4] 101%
inactive: inhibition [3] 5% | outcome [5] | outcome [6] | outcome [7] | outcome [8]

Cc1ccc(CN2CCC(C(=O)Nc3ccc(-c4cc5ccccc5[nH]4)cc3)CC2)o1
active: growth inhibition [4] 92%
inactive: growth inhibition [1] 40% | inhibition [2] 19% | inhibition [3] 3% | outcome [5] | outcome [6] | outcome [7] | outcome [8]

Cc1cc2nc(-c3ccc(/C=C/C(=O)NC4CCN(Cc5ccccc5)CC4)cc3)[nH]c2cc1C
inactive: inhibition [2] 18% | inhibition [3] -2% | outcome [5] | outcome [6] | outcome [7] | outcome [8]
active: growth inhibition [1] 89% | growth inhibition [4] 98%
